The results in this text go back to PubChem BioAssay (NCI).

Several values for one entry are separate records, joined by “and”; a condition that tells them apart may be missing. Identical values can stand only once. Compounds without any hit were thinned out: in the full panel of roughly 83,000, 20% have a hit.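 Each cell line was grown in a 96-well plate and treated with one concentration of compound for 48 hours. Values below 10 were considered active.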 Activity calls are given as the source filed them.

For the first experiment, the system named is OVCAR-3 ovarian. Put plainly: NCI-60 one-dose screen, 48 h (100 = growth as untreated, 0 = no growth, -100 = all killed). The note with it: 10 µM. The method, then: Growth inhibition of the OVCAR-3 human tumor cell line is measured as a screen for anti-cancer activity. Cells are grown in 96 well plates and exposed to the test compound for 48 hours. Compounds are tested at a single concentration, which is 10^-5 M for most compounds. The reported endpoint is percent growth (GI% or GIPRCNT), where numbers from 0 - 100% represent growth inhibition, and numbers from -100% - 0 represent cell death. For example, a value of 40 represents 60% growth inhibition. A value of 0 means no net growth occurred over the course of the experiment. A value of -40 indicates 40% of cells at the beginning of the experiment died by the end of the experiment. A value of -100 means all cells are dead at the end of the experiment.
NCI-60 Human Tumor Cell Lines Screen was performed using the standard one-dose NCI protocol, which is described in more detail at https://dtp.cancer.gov/discovery_development/nci-60/default.htm.
Compounds with GIPRCNT values below 10 were considered active. Activity score was based on GIPRCNT using the following formula: […]
Score is 0 for GIPRCNT values of 100 or above, 50 for GIPRCNT values of 0, and 100 for GIPRCNT values of -100.
Regarding `COc1ccc(C(=O)/C=C/c2ccc(OCc3cccc(C(F)(F)F)c3)c(OC)c2)cc1OC`, the growth is 79.8% (inactive).

Regarding `CC(=O)/C=C/c1ccc(N(CCO)Cc2ccc(C(C)(C)C)cc2)cc1`, the growth is 84.4% (inactive).

Still in this experiment, the particulars now being: 10 µM unless noted.
`CN1CCCc2cc(/C=C3\SC(=S)N(C(Cc4ccc(O)cc4)C(=O)O)C3=O)ccc21` (stereo not given): the growth is 95.5% (inactive).

Take `COc1ccc(Cn2cc(C(=O)Nc3cccnc3Nc3ccccc3)nn2)cc1`: the growth was 118% (inactive).

For the compound `COc1cc2cc(NCc3ccncc3)nc(C)c2cc1OC`, the growth is 107% (inactive). Same read-out and setting: to `COc1ccc(CCNC(=O)COc2cc3c(Nc4ccc(F)c(Cl)c4)ncnc3cc2OC)cc1OC` belongs 82.8% (inactive); to `CCNC(=O)Oc1ccc(/C(=C(/C)Cc2ccc(OC)cc2)c2ccc(OCCN(CC)CC)cc2)cc1`, 50.7% (inactive). On the same count and under the same terms, under `COc1ccc(-c2cc(-c3cccnc3)nc3sc4c(Cl)nnnc4c23)cc1OC` stands 91.9% (inactive); under `COc1ccc2c(c1)CC[C@@H]1[C@@H]2CC[C@]2(C)C3C(=CCC4C(=O)N(c5ccccc5)C(=O)C43)C[C@@H]12` (stereo not given in full), 87.3% (inactive). Same read-out and setting: to `O=C(Nc1ccccc1C(=O)N/N=C(\c1ccccc1)c1ccccn1)c1ccccc1` belongs 28% (inactive); to `Nc1nc(Nc2ccc(F)cc2)nn1C(=O)c1cc(Cl)ccc1Cl`, 72.7% (inactive); to `[Cu+].[NH-][C@H]1C[N-]C(=O)[C@H]([C@H]2CCN=C(N)N2)[N-]C(=O)/C(=C\NC(N)=O)[N-]C(=O)[C@H](CNC(=O)C[C@@H](N)CCCN)[N-]C(=O)[C@H](CO)[N-]C1=O`, 104% (inactive). `O=C1CCc2c(sc3[nH]c(=S)n(Cc4ccc(Cl)cc4)c(=O)c23)C1`: the growth is 6.66% (active). The same measure, in the same setting: under `CC(=O)c1nn(-c2ccccc2)/c(=N/N=Cc2cn(-c3ccccc3)nc2-c2cc3ccccc3oc2=O)s1` stands 116% (inactive); under `Cn1cc(-c2csc(-c3c[nH]c4ccc(F)cc34)n2)c2cnccc21`, -73.2% (active); under `COc1ccc2nc3cc(Cl)ccc3c(NCCCNCCC(C)O)c2c1` (stereo not given), -38.2% (active).

As to `O=C(NNc1ccccc1)c1ccccc1`, the growth is 81.4% (inactive) and 101% (inactive). On to `Cc1ccc(/C=C2\COc3ccc(O)c(O)c3C2=O)cc1`, for which the growth was -21.3% (active). As for `COc1ccc(-c2cc(=O)c3c(O)cc(O)cc3o2)cc1`, the growth is 112% (inactive) and 81% (inactive).

With `COc1nc(=O)n(C2C=CC(=O)O2)cc1F` (stereo not given), the growth is 33.8% (inactive). As to `Cc1c(C(C)(C)O)cn2ncnc(Oc3ccc(NC(=O)Nc4ccc(Cl)c(C(F)(F)F)c4)cc3)c12`, the growth was 26.2% (inactive). Still for that read-out and setting: to `OCc1cc(CN2CCCCC2)c(O)c2ncccc12` belongs 45% (inactive).

Consider `Cc1nonc1-c1ccc2c(c1)OCO2`, for which the growth was 101% (inactive) and 105% (inactive). Still for that read-out and setting: under `CC[C@H](C)[C@H](NC(=O)[C@H](CCCCN)NC(=O)[C@H](CCCCN)NC(=O)[C@@H](NC(=O)[C@@H](NC(=O)[C@@H](N)Cc1cnc[nH]1)[C@@H](C)CC)[C@@H](C)CC)C(=O)N[C@@H](CCCNC(=N)N)C(=O)N[C@H](C(=O)N[C@@H](Cc1c[nH]c2ccccc12)C(=O)N[C@@H](Cc1ccc(O)cc1)C(=O)N[C@@H](CCCNC(=N)N)C(=O)N[C@@H](CCCCN)C(=O)N[C@@H](C)C(=O)N[C@@H](Cc1c[nH]c2ccccc12)C(=O)N[C@@H](Cc1cnc[nH]1)C(=O)N[C@H](C(=O)N[C@@H](CC(C)C)C(=O)NCC(=O)N[C@@H](CCCCN)C(=O)N[C@H](C(N)=O)C(C)C)C(C)C)[C@@H](C)O` stands 44.9% (inactive).

As to `Cc1ccc(-c2nc3nc(-c4ccccc4)nc(N4CCCNCC4)c3o2)cc1`, the growth was -81.7% (active). Same read-out and setting: to `COc1ccc2c(c1)c(C(=O)c1nc(-c3cn(C)c4ccccc34)no1)cn2C` belongs 109% (inactive); to `COC1=CC(=O)C(OC)=C(O)C1=O`, 105% (inactive); to `CCN1C(=O)/C(=c2\sc3n(c2=O)C2C(NN=3)N(CC)C(=O)N2CC)c2ccccc21` (stereo not given), -19% (active).

With `CCCCCCCCCCCCC[C@H](O)C[C@H](O)[C@H](C)N`, the growth was 103% [1.25 µM] (inactive).

For `Cc1cccc(Cc2cnc(NC(=O)CCCOc3ccc(Cl)cc3)s2)c1`, the growth is 7.26% (active). Still for that read-out and setting: to `COCCn1cc(-c2nc(-c3cn(CCOC)c4ncccc34)cs2)c2ccccc21` belongs 17.2% (inactive).

Consider `Nn1c(-c2ccc(Cl)cc2)nc2c(-c3ccc(Cl)cc3)nc3ccc(Cl)cc3c2c1=O`, for which the growth was -81.5% (active). On the same count and under the same terms, to `COC(=O)/C=C1/SC(N2N=C(c3cccs3)CC2c2ccc(F)cc2)=NC1=O` (stereo not given) belongs 11.5% (inactive).

Take `COc1ccc2c(O)c(/C=C3\N=Nc4nc(C)ccc43)oc2c1CC1CCNCC1`: the growth is 83.8% (inactive). Same read-out and setting: under `CCCCCCCCCCCCCCCCCCn1cc(COc2ccc(C=O)cc2)nn1` stands 96.8% (inactive); under `Nc1c(C(=O)Nc2ccncc2)sc2nc3c(cc12)CCCCCCCC3`, -81.8% (active). Still for that read-out and setting: to `O=C(CCN1CCOCC1)Nc1cccc(-n2cc(-c3ccncc3)c(-c3ccc(Cl)c(O)c3)n2)c1` belongs 14.3% (inactive).

As to `CC/C(=C(/c1ccc(O)cc1)c1ccc(OCCN2CCCCCC2)cc1)c1ccc(Cl)cc1`, the growth is 61% (inactive).

The experiment is the same for the next values; noted with them: 100 µM.
In the case of `COc1ccc(C(=O)/C=C/c2ccc(OCc3cccc(C(F)(F)F)c3)c(OC)c2)cc1OC`, the growth was -10.3% (active).

In the case of `CC(=O)/C=C/c1ccc(N(CCO)Cc2ccc(C(C)(C)C)cc2)cc1`, the growth was -95% (active).
